Source: PubChem BioAssay AID687001 (Broad Institute, 2013)
Measured potencies and affinities stand elsewhere.

Target: Protein S100-A4 (Homo sapiens) (UniProt P26447)
Assay: human S100A4 peptide interaction inhibition curves – biochemical, fluorescence polarization, cherry-picked hits, dose response (AID 687001);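 note: 0% = DMSO neutral control wells and -100% = TFP positive control wells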
Settings: FP, S100A4/TAMRA-myosin IIA peptide binding; series mostly up to 11 µM; activity change, negative = inhibition: at the top concentration;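 active = signal-lowering compounds whose fitted half-maximal concentration is at or below twice the top tested dose in every run; inconclusive = runs disagree, flat 30 to 70% inhibition, or poor curve fit; inactive = the rest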

Sequence of Protein S100-A4 (Homo sapiens) (P26447 whole entry, looked up): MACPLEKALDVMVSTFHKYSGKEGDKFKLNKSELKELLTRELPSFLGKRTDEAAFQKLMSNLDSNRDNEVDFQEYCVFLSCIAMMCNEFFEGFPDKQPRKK

Activity change, negative = inhibition, inactive:
COc1ccc2c3c(n(C)c2c1)[C@H](CO)N(C(=O)c1ccccc1)CC31CCN(C(=O)c2ccccc2)CC1 7.85%
O=C(O)c1ccc(/C=C2\SC(=S)N(NC(=O)c3ccccc3)C2=O)cc1 12.4%
CCCCSc1nnc(-c2ccccc2N)c(=O)[nH]1 3.48%
O=C(CN1C(=O)/C(=C/c2ccccc2Cl)SC1=S)NC1C=CS(=O)(=O)C1 (stereo unspecified) 17.7%
CCCCn1cnc2c(SCc3ccc(Cl)cc3)nc(N)nc21 -4.13%
CCCNC(=O)N1[C@@H]2c3ccc(-c4ccccc4OC)c(=O)n3C[C@@H]2[C@@H](CO)[C@@H]1C(=O)NC1CCC1 -1.44%
Cc1sc2nc(SCC(=O)N3CCOCC3)[nH]c(=O)c2c1-c1ccccc1 67.9% [at 5.6 µM]
COCCCNC(=O)C[C@@H]1C[C@@]2(C(=O)OC)CCCCC=C2N(Cc2ccc3c(c2)OCO3)C1=O -2.69%
CC1=CC(C)(C)NC(=S)N1C(C)c1ccccc1 (stereo unspecified) -1.25%
CCOC(=O)C1=C(C)N(C)C(=O)NC1c1cccc2ccccc12 (stereo unspecified) 13.3%
CC(=O)Nc1ccccc1-c1nc2cc(C#N)c(C#N)cc2[nH]c1=O 1.14%
O=C(Cc1ccccn1)N[C@@H]1CC[C@@H](CCNS(=O)(=O)c2cccc(F)c2)O[C@H]1CO 9.21%
CCCCn1c(N)c(N(CC)C(=O)CSCc2ccc(C)cc2)c(=O)[nH]c1=O -0.285%
O=C(CSc1nc2cc(Cl)ccc2s1)c1ccco1 5.96%
O=C(C[C@@H]1CC[C@@H]2[C@H](COC[C@H](O)CN2C(=O)c2cccnc2)O1)NCc1ccc(Cl)cc1 92.5% [at 5.6 µM]
CCN1CCN(CCNC(=O)c2cc(Cl)c(NC(=O)C3=C(C)OCCS3)cc2OC)CC1 17.9%
CCOc1ccc(N2CC(C(=O)NNC(=O)c3ccc(Br)cc3)CC2=O)cc1 (stereo unspecified) 1.89%
O=C(c1ccc(N2C(=O)CCC2=O)cc1)N1CCCSC1=Nc1ccccc1 -2.95%
COC(=O)c1ccc2c(=O)n(CCN3CCOCC3)c(SCC(=O)Nc3ccccc3Cl)nc2c1 -4.05%
NS(=O)(=O)c1ccc(NC(=O)COC(=O)CCCN2C(=O)c3cccc4cccc(c34)C2=O)cc1 26.3%
COc1cccc(NC(=O)N(C)C[C@H]2Oc3cc(C#CC4(O)CCCC4)ccc3S(=O)(=O)N([C@H](C)CO)C[C@H]2C)c1 -1.32%
CCCCN1C[C@H](CSC)[C@@H](CC(=O)Nc2ccc(Br)cc2)C1=O 1.93%
CCOc1ccc(/C=N/NC(=O)c2ccccc2C)cc1CN1CC2CC(C1)c1cccc(=O)n1C2 (stereo unspecified) -2.24%
CC(C)Cc1cc(C(=O)NCCCN2CCOCC2)no1 -0.225%
O=C1N[C@@H](Cc2ccccc2)COC(=O)[C@@H](Cc2ccc(F)cc2)CC/C=C/C[C@H]1CC(=O)N(CCO)Cc1ccccc1 -2.62%
Cn1c(=O)oc2cc(S(=O)(=O)NCc3ccc(Cl)cc3)ccc21 -0.477%
